Compounds with a hit are over-represented: about 2.1% of the library has one in this group of screens.
Abeta yeast res = A-beta toxicity reversal in yeast. yeast expressing A-beta42, growth rescue, OD600, 48 h; response scale: 0% DMSO, 100% iron-clioquinol control. Potency, µM (doses to about 46.1 µM), most hits filed as activators. hit rate 0.063% among 410,000. AID 1347071; also: nearly all actives have a fitted effect of over 55% in size
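Growth rescue measured by 600 nm absorbance after 48 h yeast culture at 30 C with compound. Values normalized between DMSO and an equimolar ferric chloride plus clioquinol control.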
FUS suppressor = rescues growth of FUS-expressing yeast | S. cerevisiae FUS-expressing, growth rescue, OD600, 24 h | Potency, µM (series often up to 76.6 µM), most hits filed as activators | hit rate 0.24% among 390,000 | AID 1347120;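 also: plate controls were DMSO vehicle for no effect and reference control for full effect; nearly all actives have a fitted effect of over 55% in size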
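Read-out: OD at 600 nm after 24hr at 30C, reporting rescue of FUS-induced yeast toxicity. Cells at OD 0.005 in galactose (2%) minimal medium; compounds tested in a dilution series; CP55940 titration from 92uM final as control.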
aSyn rescue = rescues yeast growth from alpha-synuclein toxicity; AID 652106; Potency, µM (top dose mostly 46.1 µM), for the others: top-dose growth rescue (activation), most hits filed as activators; Yeast expressing alpha-synuclein, growth rescue, BacTiter-Glo, 24 h; hit rate 0.14% among 370,000; also: % of control where 0% means no effect; nearly all actives have a fitted effect of over 65% in size
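Readout is rescue of growth in alpha-synuclein-expressing yeast, so inhibitors of toxicity appear as activators. Growth after 24 hr at 30 deg C in galactose medium is quantified by luminescence.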
TDP-43 yeast inh = inhibitors of TDP-43 toxicity in yeast. TDP-43 expressing yeast growth rescue, BacTiter-Glo, 24 h. Potency, µM (highest dose often 46.1 µM), for inactives: at the top dose growth rescue (activation), hits mostly activators. hit rate 1.8% among 410,000. AID 652104; also: % of control where 0% means no effect; nearly all actives have a fitted effect of over 50% in size
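Cell-based yeast growth screen: TDP-43 expression induced in galactose, inoculum OD600=0.02 after raffinose pregrowth to mid-log. Read-out BacTiter-Glo luminescence at 24 hr, 30 deg C; inhibition of toxicity seen as signal increase.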
Numbers without * were called inactive; i = inactive; ? = inconclusive; nt = no result given; [ ] = remark or other dose. Calls follow the shape of the dose curve; as a rule, active = well fitted curve in the direction sought with a large enough effect; inconclusive = small, poorly fitted or top-dose-only effect, or another doubt; inactive = no such curve, though single readings can be large; an effect the other way counts as inactive or inconclusive. Potency is read from the fitted curve at half-maximal effect.

SMILES	Abeta yeast res	FUS suppressor	aSyn rescue	TDP-43 yeast inh
COc1ccccc1C(=O)N1CCN(c2nc3cc(C)cc(C)c3cc2C#N)CC1	i	i	26%	11µM*
CS(=O)(=O)N1CCC(N2CCN(Cc3ccccc3)C(=O)C2=O)CC1	i	i	nt	5%
CCCCCCC(=O)OCC(=O)c1ccc2c(c1)NC(=O)CO2	i	i	8%	16µM*
COc1ccc(C(=O)NNC(=S)NC(=O)c2ccco2)cc1	i	i	-20%	?
COc1cc(Cl)ccc1OCc1cc(C(=O)NCC(C)(C)N2CCOCC2)no1	i	i	-1%	8%
CC(C)c1ccc(C2N3CC4(C)CN2CC(c2ccccc2)(C3)C4=O)cc1 (stereo not given)	i	i	nt	19%
C=CCn1c(COc2ccc(Cl)cc2)nnc1SCC(=O)c1ccccc1	nt	i	nt	nt
COc1ccc(-c2nnc(SCC(=O)Nc3ccccc3OC)o2)cc1	i	i	-1%	?
CCOC(=O)c1cccc(NS(=O)(=O)c2cc(-c3cnc(C4CC4)o3)ccc2C)c1	i	i	nt	20µM*
COc1ccc(C(O)c2nc(-c3ccc4ccccc4c3)cs2)cc1 (stereo not given)	i	i	3.5µM*	3%
O=C(Nc1nc(-c2ccco2)c(-c2ccco2)s1)C1CCC1	i	i	-30%	35µM*
Cc1nc(N)sc1-c1csc(Nc2ccc(Cl)cn2)n1	i	?	0%	-10%
CCOc1ccccc1NC(=O)CSc1nnc(SCc2ccccc2)s1	nt	i	nt	nt
COC(=O)[C@H]1C[C@@]2(N3CCCC3)c3ccccc3N[C@H]2N1S(=O)(=O)c1ccc([N+](=O)[O-])cc1	nt	i	nt	nt
CC(O)(c1ccccc1)c1nc(-c2cccc(F)c2)cs1 (stereo not given)	i	i	19%	0%
Oc1ccc(Br)cc1-c1cc(-c2ccccc2)n[nH]1	?	i	0%	25%
O=C(CSc1ccc2c(c1)OCCO2)Nc1ncccc1O	i	i	2%	11%
Cc1[nH]c2ccc(C(=O)N3CCN(c4ccc(F)cc4)CC3)cc2c1C	i	i	13%	14µM*
Nc1ccc(N2CCN(c3ccc(Cl)c(Cl)c3)CC2)cc1	i	nt	12%	8.9µM*
Cc1ccc(S(=O)(=O)c2cc3c(=O)n4ccccc4nc3n(Cc3ccco3)c2=N)cc1	i	14µM*	-3%	-18%
CCC(C)Sc1oc(-c2ccco2)nc1S(=O)(=O)c1ccc(Cl)cc1 (stereo not given)	i	i	nt	1%
CC1Cc2cc(S(=O)(=O)NCc3ccc(Cl)cc3)ccc2N1C(=O)C1CCC1 (stereo not given)	i	i	nt	-4%
CCn1c(CN2CCCCC2)nc2cc(NC(=O)COc3ccc([N+](=O)[O-])cc3)ccc21	i	i	nt	6%
O=C(NCCc1ccc(Cl)cc1)c1nnc(Cc2ccc(Cl)cc2)o1	i	i	-6%	11%
N#C/C(=C\c1ccc(-c2cc(Cl)ccc2Cl)o1)C(=O)Nc1cccc2ncccc12	nt	nt	2%	nt
SMILES	Abeta yeast res	FUS suppressor	aSyn rescue	TDP-43 yeast inh
O=c1[nH]c(C2CCCN(S(=O)(=O)c3ccccc3Cl)C2)nc2c1nnn2Cc1ccc(OC(F)(F)F)cc1 (stereo not given)	i	i	nt	-6%
O=C(NCCSc1ccc(Cl)cc1)c1ccco1	i	i	-3%	7.1µM*
O=C(Nc1nc(-c2ccccn2)cs1)c1cc(Cl)ccc1[N+](=O)[O-]	13µM*	i	?	?
COc1ccccc1C(=O)N1CCN(C(=O)c2oc3c(C)c(C)ccc3c2C)CC1	i	i	1%	32µM*
CCOc1ccc(NC(=O)CCn2c(=O)c3cccn3c3cccnc32)cc1	i	i	nt	27%
O=C(NC(=S)Nc1cccc([N+](=O)[O-])c1)C1CCCC1	?	i	-11%	13µM*
Cc1nc(-c2ccc(F)cc2)sc1CCNC(=O)c1ccccc1C(F)(F)F	i	i	nt	13µM*
O=C(CSc1c2c(nc3ccc(Cl)cc13)CCCC2)N1CCN(c2ccc(Cl)cc2)CC1	i	?	nt	18µM*
Fc1ccc(Cn2cc(C(=S)N3CCOCC3)c3ccccc32)cc1	i	i	-33%	?
Cc1ccc(C)c2c1cc(C)c1nnc(SCc3ccccn3)n12	i	i	nt	11µM*
CCS(=O)(=O)n1nc(-c2ccc(Cl)cc2)nc1SC	i	i	0%	16µM*
COc1ccc2c(c1)c(=O)c(C(=O)c1ccccc1)cn2CC(=O)Nc1ccc2c(c1)OCO2	i	i	nt	15%
COc1cc(/C=C/c2ccc3cccc(O)c3n2)cc(OC)c1OC	i	i	-10%	22%
COC(=O)[C@]1(C)N[C@H](CN(C)S(=O)(=O)c2ccc(-c3ccccc3)cc2)[C@@H]2C(=O)N(C)C(=O)[C@@H]21	i	i	3.2µM*	-2%
COc1ccc(-c2nc(C)c(CCNC(=O)c3c(F)cccc3F)s2)cc1	i	i	-1%	10µM*
Cc1ccccc1-c1noc(-c2ccccc2OCC(=O)Nc2ccccc2[N+](=O)[O-])n1	i	i	nt	6%
CCOC(=O)c1ccc(NC(=S)NC(=O)C2CCCC2)cc1	?	i	4%	0%
CCOC(=O)CSc1nnc2n(-c3ccccc3)c(=O)c3c4c(sc3n12)CC(C(C)(C)C)CC4 (stereo not given)	i	?	nt	35µM*
Cc1cnc(C(=O)Nc2ccc(C)c(S(=O)(=O)N3CCCCCC3)c2)cn1	i	i	7%	16µM*
Oc1ccc(NCc2ccc(OCc3ccccc3Cl)cc2)cc1	i	i	nt	?
CCOc1ccccc1NC(=O)c1cnccn1	i	i	-9%	11µM*
CCc1ccc(Nc2cc(C)nc3ncnn23)cc1	?	i	0%	?
C[C@H]1[C@@H](OC(=O)NCc2cccc(Cl)c2)CC[C@@]23CCCN2C(=O)CCC[C@@H]13	nt	i	nt	nt
Nc1nonc1C(=O)N/N=C/c1cc(Br)ccc1O	10µM*	i	?	2.8µM*
Cc1ccccc1S(=O)(=O)Nc1nc2ccccc2nc1Cl	i	i	-10%	10µM*
Cc1cc(C)cc(NS(=O)(=O)c2ccc(-c3cnc(C4CC4)o3)cc2)c1	i	?	?	?
Cc1cc(Oc2ccc(Cl)cc2Cl)nc(C#N)n1	nt	nt	3%	nt
CC(=O)Nc1cc2c(cc1[N+](=O)[O-])-c1ccccc1C2=NO	i	nt	8%	0%
Cc1ccc(-c2nc3c(C)cccn3c2Nc2ccccc2C)s1	i	i	nt	?
COc1ccccc1Cn1c(/C=C/c2ccccc2)nc2ccccc21	i	nt	-29%	20µM*

Source: PubChem BioAssay (National Center for Advancing Translational Sciences (NCATS))
